{
  "source": "PubChem BioAssay (Tox21)",
  "note": "Records with an inconclusive call do not appear. Calls of active or inactive are those of the source. The call rests on the fitted dose curve; in most records, active means well fitted inhibition curve with a large enough effect in the repeat runs; inconclusive means weak or mixed curves; inactive means no such curve, though single readings can be large or run the other way.",
  "data": [
    {"target": "Aromatase (Homo sapiens) (UniProt P11511)", "sequence (P11511 whole entry, looked up)": "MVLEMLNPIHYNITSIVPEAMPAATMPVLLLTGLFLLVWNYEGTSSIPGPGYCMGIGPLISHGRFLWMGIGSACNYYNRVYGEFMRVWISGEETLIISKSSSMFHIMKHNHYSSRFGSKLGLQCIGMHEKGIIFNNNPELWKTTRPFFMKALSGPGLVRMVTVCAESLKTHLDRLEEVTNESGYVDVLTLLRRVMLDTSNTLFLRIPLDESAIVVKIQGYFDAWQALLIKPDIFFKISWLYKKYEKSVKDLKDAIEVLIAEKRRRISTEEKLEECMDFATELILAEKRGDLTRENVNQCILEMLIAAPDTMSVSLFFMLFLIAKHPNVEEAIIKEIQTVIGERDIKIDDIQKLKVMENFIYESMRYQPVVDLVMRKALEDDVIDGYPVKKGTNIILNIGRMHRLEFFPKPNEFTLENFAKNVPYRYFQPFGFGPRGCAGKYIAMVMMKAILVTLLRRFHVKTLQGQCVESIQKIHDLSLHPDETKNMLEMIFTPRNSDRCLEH", "test": "qHTS assay to identify aromatase inhibitors (AID 743083); further: nearly all actives have a fitted effect of over 55% in size", "conditions": "MCF-7 aro ERE, testosterone-driven ERE luciferase, 24 h; series mostly up to 70.3 µM", "values": [
      {"smiles": "OCCc1ccccn1", "outcome": "inactive"},
      {"smiles": "CC1(C)[C@@H]2CC[C@@]1(C)[C@H](O)C2", "outcome": "inactive"},
      {"smiles": "CCCCc1nc(Cl)c(CO)n1Cc1ccc(-c2ccccc2-c2nn[nH]n2)cc1", "outcome": "inactive"},
      {"smiles": "CC(=O)c1ccccc1[N+](=O)[O-]", "outcome": "inactive"},
      {"smiles": "CC(C)COC(=O)c1ccc(N)cc1", "outcome": "inactive"},
      {"smiles": "O=S(=O)(O)c1cccc2ccccc12", "outcome": "inactive"},
      {"smiles": "C1CCC2(CCCCO2)OC1", "outcome": "inactive"},
      {"smiles": "Cc1ccnc(NS(=O)(=O)c2ccc(N)cc2)n1", "outcome": "inactive"},
      {"smiles": "CCCCCCCCCC[N+](C)(C)[O-]", "outcome": "inactive"},
      {"smiles": "c1ccc(Cc2ccccc2)cc1", "outcome": "inactive"},
      {"smiles": "CC1=NS(=O)(=O)c2cc(Cl)ccc2N1", "outcome": "inactive"},
      {"smiles": "Cc1ccc(C(=O)c2ccc(CC(=O)O)n2C)cc1", "outcome": "inactive"},
      {"smiles": "Cc1cccc(C)c1NC(=O)CC12CCCN1CCC2", "outcome": "inactive"},
      {"smiles": "Nc1ccccn1", "outcome": "inactive"},
      {"smiles": "CCCCCCCCCCCCSC", "outcome": "inactive"},
      {"smiles": "C[C@@H]1CCC[C@H](C)N1", "outcome": "inactive"}
    ]}
  ]
}
